A selection: hits, their analogues and other compounds. The true share with any hit is near 12%.
Arbovirus anti – arbovirus infection inhibition | AID 1251 | inhibition, % at 10 µM | hit rate 0.37% among 200,000 | arbovirus infection cell-based antiviral screen; in the data active = inhibition above about 30%
CHOP inhibitor – blocks CHOP induction under ER stress; CHO-K1 CHOP-promoter luciferase, tunicamycin-induced, 15-18 h; inhibition, % at 10 µM; hit rate 3.8% among 220,000;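 active = compounds that reduced the stress-induced luciferase reporter signal by more than about 70% of percent inhibition, limit read from the data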;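 also: 0% = tunicamycin plus vehicle and 100% = wells without tunicamycin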
Lmaj promast – Leishmania major promastigote growth inhibition; hit rate 9% among 200,000; Leishmania major promastigotes, resazurin fluorescence viability; inhibition, % at 10 µM; in the data active = inhibition above about 50%;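 also: promastigotes grown with compound for 44 hours at 28 °C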
WT yeast gro inh – growth inhibition of WT yeast, mitochondrial fusion screen; mitochondrial fusion phenotypic screen, WT strain; inhibition, % at 10 µM; hit rate 2.1% among 190,000; in the data active = inhibition above about 58%; tested in S. cerevisiae
CHOP confirm – confirmation of CHOP induction inhibitors; shares compounds with CHOP inhibitor; CHO-CHOP promoter luciferase reporter, tunicamycin-induced, luminescence; inhibition, % at 10 µM; hit rate 45% among 2,100; AID 504437;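 active = mean of three repeat readings of reporter signal inhibition above a set limit, cut at about 70% in these data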;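 also: 0% = tunicamycin plus vehicle and 100% = wells lacking tunicamycin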
The depositor's hits bear a star; x = no result shown.

SMILES	Arbovirus anti	CHOP inhibitor	Lmaj promast	WT yeast gro inh	CHOP confirm
Cc1cc(Nc2cccc([N+](=O)[O-])c2)n2c(nc3ccccc32)c1C#N	13.0	103.1*	15.2	9.6	86.9*
O=c1n(Cc2ccccc2Cl)nc2n1-c1ccccc1SC2	x	-21.8	x	x	x
CC(=O)N(C1=C(Cl)C(=O)c2ccccc2C1=O)C1CCCCC1	x	102.4*	x	x	113.2*
CCn1c(O)c(N=NC(=O)CNC(=O)c2ccco2)c2ccccc21	-8.3	5.1	1.4	-33.3	x
O=C(/C=C/c1ccc(O)c(O)c1)c1ccccc1O	x	-126.6	x	x	x
COc1cc(/C=C(\C#N)C(=O)NCC2CCCO2)ccc1O (centres undefined)	0.0	4.4	10.7	-10.1	x
Cc1cc(C)cc(-n2c(C)nc3cc(C(=O)O)ccc32)c1	2.4	-2.6	-7.2	-5.1	x
Cc1ccc(NN2C(=O)C=C(c3ccccc3)C2=O)cc1	-25.2	107.3*	6.8	76.6	-138.7
CC1(c2ccccc2)CC(C)(C)n2c(O)c(C3=NC(=S)NC3=O)c3cccc1c32 (centres undefined)	x	103.9*	x	x	109.4*
CC(C)(C=O)C1=CC(=O)c2ccccc2C1=O	-42.2	98.2*	55.6*	77.8	-225.4
CCO[C@@H]1OC(C(=O)N2CCCCCCC2)=C[C@H](c2ccc3c(c2)OCO3)[C@H]1CCCO	-3.7	-2.5	-1.1	6.1	x
O=C(Nc1ccc(Cl)cc1)N1CCC(c2nc(-c3ccc(F)cc3)no2)CC1	4.8	104.0*	0.1	36.6	3.9
COc1cc2[nH]c(=O)n(CCC(=O)N3CCN(c4cc(Cl)ccc4C)CC3)c(=O)c2cc1OC	-21.8	103.6*	-0.5	8.4	55.5
Cc1ccccc1NS(=O)(=O)c1cc(C(N)=O)ccc1C	3.0	-16.1	-1.7	-24.2	x
C/C(=C\c1ccccc1)CN1CCC(C(=O)N2CCCCC2)CC1	1.8	7.6	-3.8	-1.0	x
O=C(c1ccco1)c1cn(CC(=O)N2CCCCC2)c2ccccc12	1.4	55.4	10.7	-2.4	x
CCc1nc(SCC(=O)Nc2ccc(N(C)C)cc2)c2ccccc2n1	x	-2.2	x	x	x
CN(C)c1nc(N/N=C/c2c[nH]c3ccccc23)nc(N2CCOCC2)n1	-5.9	-30.0	4.8	8.3	x
Cc1nn(-c2ccccc2)c(OC(=O)c2cccs2)c1S(=O)(=O)c1ccccc1	1.5	105.8*	-8.7	-0.4	14.9
CNC(=O)c1c(NC(=O)c2cc(-c3cc(C)c(C)cc3O)n[nH]2)sc2c1CCCC2	x	102.7*	x	x	-5.7
Cc1cccc(/C=C/c2nc3ccccc3c(=O)[nH]2)c1	-18.1	102.4*	3.3	-3.7	120.8*
NS(=O)(=O)c1ccc(N2N=C(c3ccccc3)CC2c2ccc(F)cc2)cc1 (centres undefined)	-38.7	104.7*	98.3*	70.7*	-25.6
Cc1ccc(S(=O)(=O)N2CCN(CC(=O)Nc3ccc4c(c3)CCC4)CC2)cc1C	-20.6	60.5	5.0	33.3	x
Cn1c2c(c(=O)n(C)c1=O)C(c1ccccc1OC(F)F)C1=C(CCCC1=O)N2 (centres undefined)	5.9	-28.8	1.5	-10.3	x
CCOC(=O)c1ccc(-n2c(C)ccc2C)cc1	-12.5	-14.1	-3.8	-14.5	x
SMILES	Arbovirus anti	CHOP inhibitor	Lmaj promast	WT yeast gro inh	CHOP confirm
COC(=O)CN(c1cccc(F)c1)S(C)(=O)=O	1.4	7.5	-1.5	27.3	x
COc1ccc(-n2cnc(N)c2C(=O)c2cccc([N+](=O)[O-])c2)cc1	-6.1	18.0	-3.6	-17.0	x
Cc1cccc(NCC(=O)N/N=C/c2ccc(Br)cc2)c1	-11.2	68.5	-1.7	4.1	x
COc1cc(C(=O)ON=C2C(C)=CC(=O)C=C2C)cc(OC)c1OC	-34.2	110.1*	74.1*	-19.7	-112.2
CCCOc1ccccc1C1CC(=O)NC(C)=C1C(=O)OCC(C)C (centres undefined)	-3.9	99.1*	-4.7	12.8	116.1*
Cc1ccc(Nc2nc(N)c([N+](=O)[O-])c(NCc3ccco3)n2)cc1	6.9	101.2*	20.3	5.2	24.1
O=C(CCc1ccccc1)c1ccc2c(c1)OCCCO2	5.6	21.8	-1.9	4.6	x
Cn1c(C(=O)NCCCN2CCOCC2)cc2c(=O)n(C)c3ccccc3c21	-0.1	-1.6	14.7	3.5	x
C#CCNC(=O)C1=C[C@H](C2CCCCC2)C[C@H](OCc2ccc(CO)cc2)O1	-6.8	-23.1	9.7	-5.0	x
CCOC(=O)c1c(C)[nH]c(C(=O)COC(=O)C2CC(=O)N(Cc3ccccc3)C2)c1C (centres undefined)	1.6	101.4*	-6.6	-3.3	5.5
Nc1nc(-c2ccccc2)c(N=Nc2ccccc2Cl)s1	4.2	97.1*	-0.5	16.2	80.5*
CC(=O)Nc1cc(C(=O)NCc2ccco2)ccc1Sc1ccc(F)cc1	-2.5	19.4	5.0	-18.7	x
C=CCOC(=O)C1=C(C)NC(SCC)=C(C#N)C1c1ccc(Cl)cc1 (centres undefined)	-29.5	102.0*	100.0*	8.1	59.4
CN(C)c1ccc(C(CNS(=O)(=O)c2ccc(F)c(F)c2)c2c[nH]c3ccccc23)cc1 (centres undefined)	-35.0	109.6*	8.3	74.1*	115.6*
Cc1cccc(NCC(=O)N/N=C\c2cccc(Oc3ccccc3)c2)c1	6.7	104.1*	8.3	15.9	81.0*
O=C(CCl)Nc1cc(-c2ccccc2)nn1-c1ccccc1	-22.3	x	98.5*	12.5	83.4*
N#CC1=C(N)C2=CCCC[C@H]2[C@H](c2ccc(Br)cc2)C1(C#N)C#N	-0.1	99.3*	77.7*	67.6*	23.7
CCOc1ccc(-c2[nH]ncc2Oc2cccc(OC)c2)c(O)c1	-43.6	107.4*	23.2	40.3	-7.2
Cc1ccc(N=C2SC(C(=O)Nc3ccc(OC(F)(F)F)cc3)C(N)=C2C(=O)Nc2c(C)cc(C)cc2C)cc1 (centres undefined)	-35.0	105.1*	-1.2	-7.0	83.5*
CCc1ccc(OCc2n[nH]c(=S)n2C(C)CCCC(C)C)cc1 (centres undefined)	-9.4	104.5*	7.7	59.9*	112.7*
CCOC(=O)C1=C(O)/C(=C\c2sccc2C)N=C1C	-0.4	-7.2	34.0	-11.1	x
O=C(N/N=C/C=C/c1ccccc1)NC1CCCCC1	1.2	101.4*	2.2	4.3	20.1
CC(C)COC(=O)/C(C#N)=C/c1c[nH]c2ccccc12	2.3	100.7*	-4.9	7.3	-21.7
Cc1ccccc1N=C(NOCc1ccccc1)c1nonc1N	-3.1	100.3*	18.7	32.2	32.3
O=C(OCn1ncc(Cl)c(Cl)c1=O)c1cccc(C(F)(F)F)c1	-32.4	106.9*	58.6*	5.5	120.1*
SMILES	Arbovirus anti	CHOP inhibitor	Lmaj promast	WT yeast gro inh	CHOP confirm
Cc1nc2ccc(NC(=O)c3ccc(S(=O)(=O)N4CCOCC4)cc3)cc2s1	10.6	12.7	27.1	-7.9	x
CCOC(=O)c1c2ccc(OCC(=O)N/N=C/c3ccc(Cl)cc3)cc2n2ccccc12	-7.3	104.5*	10.4	-0.3	0.1
CCSC1=NC2(CCCCC2)Nc2sc3c(c21)CCCC3	-8.5	105.1*	100.2*	19.8	4.0
c1ccc(-n2nnnc2NC2CCCCC2)cc1	3.0	-10.6	1.8	4.7	x
O=C(NCc1ccc(OC(F)(F)F)cc1)C1CC(c2c(Cl)cccc2Cl)=NO1 (centres undefined)	-6.9	6.9	-2.7	51.2	x
CC(=O)Nc1ccc(C(=O)OCC(=O)Nc2c(F)cccc2F)cc1	x	-4.9	x	x	x
COc1cc(Cc2ccc(N)c(OC)c2)ccc1N	-2.8	-20.8	-5.7	-2.0	x

Screening results deposited in PubChem BioAssay by several laboratories.
